For 68 sequences, z-score results are on record in PubChem BioAssay AID1508600 (Functional Genomics Laboratory (NCATS/FGL), 2020).

Among all 53,000 sequences or so, about 3,700 (7%) were called active.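 How the source made its calls: active means gene knockdowns whose robust z-score for IL-1 alpha signal is at least 2 or at most -2, so actives lie on both sides; inactive means the rest.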 The sample as a whole holds a higher share of actives than the screen did.

The nature of this assay: Components of the Cytosolic LPS Sensing Pathway: Gene Identification via Genome-wide siRNA Screen.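 Further: robust z of the log signal after scaling to non-targeting control siRNA wells of the plate.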 The following applies: RAW264.7 macrophages, IL-1a HTRF, actives lie on both sides, screened at 100 nM (by protocol), cells primed 5 h with Pam3CSK4 first. The gist of the method: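 Using IL-1a HTRF as read-out, the screen measured release from RAW264.7 cells after 48h siRNA knockdown (100 nM), 5 h Pam3CSK4 priming and 24 h cytosolic LipidA. Values were expressed relative to negative-control wells as robust z-scores.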
(In general: In TR-FRET formats the signal depends on donor and acceptor labels being close together.)
As for GCGAACAUGUGUUUUACGUTT against H4c8, the z-score is 1.14 (inactive). Then GGAGAGUGAUGAACAGAUGTT against Pctp, with 2.21 (active); and GACGCAAGCAGCAUUUUAUTT against R3hdm4, with -0.207 (inactive); and GGAGAUUUAUACACACUUGTT against Snx17, with 0.615 (inactive).

Consider GGACCUUGAGAAAGUAGUCTT against Ms4a10, for which the z-score is 0.651 (inactive). In the case of GCAUAUGACACCGUAUCAGTT against Gprc5d it was 0.914 (inactive); in that of GGGCCAUGGAUAAGAAAAATT against Psmc5, -2.61 (active); in that of CGAUUUAAAGUAGUAGUGGTT against Dusp28, -1.13 (inactive). In the case of GCAAACGGACACUUGGAAUTT against Hmx1 it was -0.9 (inactive); in that of GCCUAGUGACCCUUUACUATT against Stx1a, 0.51 (inactive); in that of GGUGGAACAGGCAGAAUUCTT against Syn2, 1.92 (inactive). In the case of GGUCAUCCUUCUAUUCUCUTT against Olfr648 it was -2.01 (active).

On to GGGUAUGGUUCUGUUGGCATT against Pxmp4, for which the z-score is -1.45 (inactive).

With GGGUACAAAACUUGAACUUTT against Gins3, the z-score is 2.84 (active).

As to GGCUUAUGUCACCAACUUGTT against Pxdc1, the z-score is -0.533 (inactive). In the case of GGGUGCACUGGCUAAUAUATT against H2-Ea it was 1.13 (inactive); in that of GGACAAUAGAUGUGUUUGATT against Ddb2, 1.57 (inactive); in that of GGCCUUUGAUGACUUCAUCTT against Cacna1h, 0.904 (inactive). Then GGCCUCAUCUUGAAUAUUUTT against Hsd17b3, with -1 (inactive).

In the case of GGUAUCAUCUAUAGAGACUTT against Prkch, the z-score is -0.265 (inactive). Then GGCAGAUCUGAUCAACGGATT against Mtln, with -2.14 (active). Take GGAUGAAAUCGCCAUAUGUTT against Snrnp48: the z-score was -1.89 (inactive). Then GGUCCACAGAUUCUUCUAATT against Zfa-ps, with -0.761 (inactive); and GCAAUGUGUAUCAGCCGACTT against Gprc5b, with 3.38 (active); and GCUCUAACGUAUGAUGCCATT against Nde1, with 0.206 (inactive). Then GGAGCUUGUGAACACCUUCTT against Nudc, with 0.718 (inactive); and CCACAUCUCAUGUGAAACCTT against Olfr517, with -0.927 (inactive); and GGCCACCAAGACCAAUGAUTT against Akap8, with 0.154 (inactive). On to GGAGCAUUAUAUCAAUCCUTT against Zfp111, for which the z-score was 2.16 (active). For CGGCCUACAACUACCCAACTT against Tekt3, the z-score was 1.02 (inactive). Take GCUAUGACAGUUAUGCUACTT against Cirbp: the z-score was 0.874 (inactive). In the case of “GGUGUUUACUUCCUCAGAATT against Slc9b2” it was -0.373 (inactive); in that of “GCUGCUAUGACCUAUGGCATT against Sptlc2”, -0.543 (inactive). Then GGGAUGACUUGGAGUCUCUTT against Csnk1d, with -0.0473 (inactive); and GGAUGAAGGAACUAAAUAUTT against Cog3, with -2.15 (active). In the case of GCAGAUAUUUUUGUAAGCATT against Csmd1 it was -0.644 (inactive). For the sequence GGAACCAUGAAAUAAAUGUTT against Acad8, the z-score is 0.684 (inactive). In the case of GGCCUUGAAGGAGUAUGAGTT against Atp2a3 it was -2.62 (active); in that of GGAAGAGAAAACAACAGUUTT against Phactr4, -1.26 (inactive). As to CGUGGAUGAGAACUAACCUTT against Rpl31, the z-score was 1.24 (inactive). In the case of CGAGACAGUUUCCAUAGCGTT against Spen it was -0.271 (inactive).

Take CCCACUCCGAUAUACUGCUTT against Olfr447: the z-score was 2.2 (active). In the case of GGUAGAGGUGGAAUGUAGCTT against Qprt it was 1.36 (inactive); in that of GGCGUGAUAGCUGGACUUATT against Eola1, 0.439 (inactive); in that of CCAAAAAGAGCGAUUACCCTT against Shc1, 0.368 (inactive). In the case of GGAAAACCUACCGAAGUUATT against Irf3 it was 2.79 (active). As for GCUGAAAACACACCUAGCATT against Gin1, the z-score was 1.19 (inactive).

With GGAAAUUGUGAGAAGAACUTT against Slx4ip, the z-score was 2.33 (active). In the case of GGUGUCUCUGAUGAAUCACTT against Syt15 it was 1.21 (inactive); in that of GCACUGAACUUUCCUGACCTT against Ppdpf, 1.78 (inactive). Then GCAAGAUCCCGACACAUACTT against Tead4, with -2.22 (active). GGCGAAUUGUAUUUGAAAGTT against Lactb: the z-score is 0.686 (inactive). Then CCCGGACCUUGAAUAAGCATT against Piwil4, with -1.06 (inactive). In the case of GCAGACUCUUCCAAGUAAUTT against Lrrc28 it was 0.529 (inactive). With GGACUAUCCUCACUCCCUUTT against Pigo, the z-score is -0.0578 (inactive).

Regarding GGCUGUUGAACUUAAUCCCTT against Tomm70a, the z-score was -2.25 (active). Regarding GGUGAGUUUUGCUAAAAGUTT against Syp, the z-score is 0.783 (inactive). In the case of GCUUUGGAUAGUAGACAGCTT against BC055324 it was 0.199 (inactive); in that of GGUACGGUAUGGAGAUCGGTT against Atpaf2, 0.593 (inactive); in that of GGAAGAUCUACAUCGUGGGTT against Klhl26, 0.341 (inactive). Then GCUGUACACAGUGAGGAAGTT against Gcat, with 5.42 (active); and GGCCUCUUAUGUCAACCUGTT against Rpsa, with -1.57 (inactive). Then GGACCAUGCUGGAUACUAUTT against Yrdc, with 1.74 (inactive); and GGGUUUAAUCAUGAUAGAATT against Tet2, with -0.583 (inactive).

For the sequence GGCCCUCUGAGAUUAAUGUTT against Nfkbid, the z-score is 2.58 (active). Then GGUCUCGAAUGUAUGGUGCTT against Bicc1, with 1.14 (inactive); and GGCGUGUAUGUCAAAAAUATT against Grip1, with -0.201 (inactive).

Turning to GGAAAGUGAUGUCACAAAATT against G3bp1, the z-score is 1.31 (inactive).
